About 83,000 compounds went through this panel and 20% of them were active in at least one assay; those are over-represented in the sample as a whole.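 Single-dose data. Exposure time 48 hours. Values below 10 considered active.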 Unmarked numbers belong to inactive results. Calls of active or inactive are those of the source.

Holding throughout (assay): NCI-60 one-dose screen, 48 h (100 = growth as untreated, 0 = no growth, -100 = all killed)
The subject of one assay is NCI-H23 lung. To be noted: 10 µM unless noted.
A further assay has as its system NCI-H226 lung. To be noted: 10 µM unless noted.
A further assay relates to NCI-H322M lung. To be noted: 10 µM unless noted.
Another assay relates to HOP-62 NSCLC. To be noted: 10 µM unless noted.
The test system of a further assay is NCI-H460 lung. To be noted: 10 µM unless noted.
In the next assay the test system is HOP-92 NSCLC. To be noted: 10 µM unless noted.
The next assay concerns NCI-H522 lung. To be noted: 10 µM unless noted.
The next assay relates to A549/ATCC NSCLC. To be noted: 10 µM unless noted.
The subject of the next assay is 786-0 renal. To be noted: 10 µM unless noted.
Another assay deals with COLO 205 colon. To be noted: 10 µM unless noted.
A further assay concerns DU-145 prostate. To be noted: 10 µM unless noted.
A further assay has as its system K-562 leukemia. To be noted: 10 µM unless noted.
The subject of a further assay is MDA-MB-231 breast. To be noted: 10 µM unless noted.
The next assay deals with RXF 393 renal. To be noted: 10 µM unless noted.
The test system of the next assay is SF-268 CNS. To be noted: 10 µM unless noted.
Another assay concerns SF-295 CNS. To be noted: 10 µM unless noted.
For a further assay, the system named is SF-539 CNS. To be noted: 10 µM unless noted.
For the next assay, the system named is UACC-257 melanoma. To be noted: 10 µM.
A further assay deals with M14 melanoma. To be noted: 10 µM unless noted.
Another assay deals with MALME-3M melanoma. To be noted: 10 µM unless noted.

`CC(=O)Nc1ccc(S(=O)(=O)N2C(=O)CCC2C(=O)Nc2ccc(Br)cc2)cc1` (stereo not given): the growth in the assay with NCI-H23 lung is 21.9%; in the assay on NCI-H226 lung, 50.2%; in the assay with NCI-H322M lung, 31.8%; with HOP-62 NSCLC it was 45.6%; in the assay with NCI-H460 lung it was 21.2%; in the assay on HOP-92 NSCLC, 11.8%. Besides, the growth was -7.58% (active) in the assay with NCI-H522 lung; 22.3% with A549/ATCC NSCLC; 57.8% in the assay on 786-0 renal; 6.33% (active) in the assay with COLO 205 colon; 44.2% in the assay with DU-145 prostate; 0.475% (active) in the assay with K-562 leukemia. Besides, the growth in the assay with MDA-MB-231 breast is 34.4%; in the assay on RXF 393 renal it was 57.4%; in the assay on SF-268 CNS, 47.6%; with SF-295 CNS, 13.1%; with SF-539 CNS, 42.1%; in the assay with UACC-257 melanoma it was 30.4%. For the same compound, the growth in the assay on M14 melanoma is 36.9%.

As for `COc1ccc(NC(=O)CSc2nc3ccc(Cl)cc3c(=O)n2-c2ccccc2C(F)(F)F)c(OC)c1OC`, the growth is 79.6% in the assay on NCI-H23 lung; 62% in the assay on NCI-H226 lung; 86.6% in the assay with NCI-H322M lung; 60.6% with HOP-62 NSCLC; 82.4% in the assay on NCI-H460 lung; -2.83% (active) with HOP-92 NSCLC. Besides, the growth with NCI-H522 lung is 32.4%; in the assay on A549/ATCC NSCLC, 72%; in the assay on COLO 205 colon it was 92.9%; with DU-145 prostate it was 79.1%; in the assay on K-562 leukemia, 92.8%; in the assay with MALME-3M melanoma, 60.8%. Further, the growth in the assay on MDA-MB-231 breast is 54%; with RXF 393 renal, 60.3%; in the assay with SF-268 CNS, 66.7%; in the assay on SF-295 CNS it was 60.9%; in the assay with SF-539 CNS, 66.9%; with UACC-257 melanoma, 86%. Moreover, in the assay with M14 melanoma, the growth was 91.4%.

Turning to `CCC(=O)Oc1cc(/C=C/C(=O)O[C@H]2C[C@H]3CN4CCc5c([nH]c6cc(OC)ccc56)[C@@H]4C[C@@H]3[C@@H](C(=O)OC)[C@@H]2OC)ccc1OC`, the growth is 86.7% in the assay with NCI-H23 lung; 67% with NCI-H226 lung; 122% in the assay with NCI-H322M lung; 89% in the assay on HOP-62 NSCLC; 93.5% in the assay on NCI-H460 lung; -1.22% (active) in the assay on HOP-92 NSCLC. The growth was 84% with NCI-H522 lung; 80.5% with A549/ATCC NSCLC; 70.3% in the assay with 786-0 renal; 69.5% with COLO 205 colon; 82.9% in the assay with DU-145 prostate; 39.7% in the assay on K-562 leukemia. Moreover, the growth with MDA-MB-231 breast is 49.7%; with RXF 393 renal, 57.9%; in the assay on SF-268 CNS it was 74.8%; in the assay on SF-295 CNS, 106%; in the assay on SF-539 CNS it was 84.6%; in the assay on UACC-257 melanoma it was 74.9%. Also, the growth in the assay on M14 melanoma is 82.5%.

As to `CCOC(=O)c1ccccc1NC(c1ccccc1)c1ccc2cccnc2c1O` (stereo not given), the growth was 30.3% in the assay on NCI-H23 lung; 7.15% (active) in the assay with NCI-H226 lung; 42.5% in the assay with NCI-H322M lung; 16.4% with HOP-62 NSCLC; 6.16% (active) with NCI-H460 lung; 16.5% with HOP-92 NSCLC. For the same compound, the growth in the assay with NCI-H522 lung is -1.69% (active); in the assay with A549/ATCC NSCLC, 21.6%; in the assay on 786-0 renal, 1.44% (active); in the assay on COLO 205 colon, 16.3%; in the assay on DU-145 prostate, 36.9%; in the assay on K-562 leukemia, 30.2%. For the same compound, the growth in the assay on MALME-3M melanoma was 54.4%; with RXF 393 renal, 25%; in the assay with SF-268 CNS, 28.6%; in the assay with SF-295 CNS it was 25.4%; in the assay with SF-539 CNS, 11.8%; in the assay with UACC-257 melanoma, 22.1%. The growth in the assay with M14 melanoma is 15.7%.

With `O=S(=O)(NCCNc1nccc(-c2c(-c3ccccc3)nc3sccn23)n1)c1ccc(O)cc1`, the growth was 50.3% in the assay with NCI-H23 lung; 46% in the assay on NCI-H226 lung; 58.2% in the assay on NCI-H322M lung; 58.9% with HOP-62 NSCLC; 21.4% in the assay on NCI-H460 lung; 61.3% with HOP-92 NSCLC. Moreover, the growth was 65.4% in the assay on NCI-H522 lung; 32.2% with A549/ATCC NSCLC; 64.1% in the assay with 786-0 renal; 28.5% in the assay with COLO 205 colon; 46% with DU-145 prostate; 35.9% in the assay with K-562 leukemia. Besides, the growth in the assay with MDA-MB-231 breast was 50%; in the assay on RXF 393 renal it was 45.9%; with SF-268 CNS, 46.5%; in the assay with SF-295 CNS, 47.3%; with SF-539 CNS, 59.2%; with UACC-257 melanoma it was 82.4%. Besides, in the assay on M14 melanoma, the growth was 35.7%.

`CCC(c1ccc(OC)cc1)C(CC)c1ccc(OCC[N+](C)(C)C)cc1` (stereo not given): the growth with NCI-H23 lung was 48.8%; in the assay with NCI-H226 lung, 49.8%; in the assay on NCI-H322M lung, 89.6%; with HOP-62 NSCLC it was 73.9%; in the assay on NCI-H460 lung it was 59%; in the assay with HOP-92 NSCLC, 9.93% (active). Besides, the growth was 35% in the assay on NCI-H522 lung; 74.3% in the assay with A549/ATCC NSCLC; 88% with 786-0 renal; -74.7% (active) with COLO 205 colon; 91.9% with DU-145 prostate; 24.7% in the assay with K-562 leukemia. Also, the growth with MALME-3M melanoma is 58%; in the assay with RXF 393 renal it was 99.6%; in the assay with SF-268 CNS it was 40.8%; in the assay on SF-295 CNS it was 78.6%; with SF-539 CNS, 41.9%; in the assay on M14 melanoma, 64%.

Take `CC(=O)Nc1ccc(S(=O)(=O)N2C(=O)CCC2C(=O)Nc2ccccc2)cc1` (stereo not given): the growth is 38.5% in the assay with NCI-H23 lung; 46.9% in the assay on NCI-H226 lung; 38% with NCI-H322M lung; 30.3% in the assay on HOP-62 NSCLC; 15.1% with NCI-H460 lung; -5.79% (active) in the assay on HOP-92 NSCLC. For the same compound, the growth is 27.5% in the assay with NCI-H522 lung; 21.3% with A549/ATCC NSCLC; 26.2% with 786-0 renal; 12.1% in the assay with COLO 205 colon; 50.2% with DU-145 prostate; 11.8% with K-562 leukemia. Further, the growth was 25.6% in the assay with MDA-MB-231 breast; 57.7% in the assay on RXF 393 renal; 61.9% in the assay with SF-268 CNS; 1.91% (active) with SF-295 CNS; -22% (active) in the assay with SF-539 CNS; 33.7% in the assay on UACC-257 melanoma. Moreover, the growth in the assay on M14 melanoma is 10.3%.

Regarding `CCC(c1ccc(OC)cc1)C(CC)c1ccc(O)c(CN2CCCC2)c1` (stereo not given), the growth is 9.32% (active) in the assay with NCI-H23 lung; 31.7% in the assay with NCI-H226 lung; 14.4% in the assay with NCI-H322M lung; 30.9% in the assay on HOP-62 NSCLC; -47.2% (active) with NCI-H460 lung; -34.7% (active) in the assay on HOP-92 NSCLC. The growth in the assay with NCI-H522 lung is 22.8%; in the assay with A549/ATCC NSCLC, 33.1%; with 786-0 renal, 4.61% (active); with COLO 205 colon, -85% (active); in the assay with DU-145 prostate it was 43.3%; in the assay with K-562 leukemia, -32.1% (active). The growth in the assay on MALME-3M melanoma was -56.1% (active); with RXF 393 renal, -31.1% (active); in the assay with SF-268 CNS, 21.2%; in the assay on SF-295 CNS, -51.2% (active); in the assay on SF-539 CNS, -18.9% (active); in the assay with M14 melanoma it was -47.4% (active).
